Experimental data from PubChem BioAssay AID1159580 (chemical genetic matrix, 2015).
The whole screen tested about 5,500 compounds, of which about 2,000 (36%) were called active. About 18% were inconclusive and are not listed. Rule as the data show it: active = normalized growth mostly below about 0.91 (no sharp cut-off); inconclusive = no clear call, values can overlap the other calls; inactive = mostly above about 0.92. Some of the results follow.

Test: chemical genetic growth profiling, strain panel (AID 1159580);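 also: tested at 20 µM; growth read once vehicle control cultures reached saturation at 30 °C; 1 = growth at the plate median or of vehicle wells; lower values mean less growth of the strain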
Details: growth OD

Measured: normalized growth

COC(OC)c1cc(=O)[nH]c(=S)[nH]1
inactive: S. cerevisiae deletion strains, locus YAL013W, strain DEP1, stronger effect = lower value 1.01 | S. cerevisiae deletion strains, locus YBR229C, strain ROT2, stronger effect = lower value 1.02 | S. cerevisiae deletion strains, locus YDL101C, strain DUN1, stronger effect = lower value 1 | S. cerevisiae deletion strains, locus YDL134C, strain PPH21, stronger effect = lower value 1.02 | S. cerevisiae deletion strains, locus YDR150W, strain NUM1, stronger effect = lower value 0.918 | S. cerevisiae deletion strains, locus YEL061C, strain CIN8, stronger effect = lower value 1.04 | S. cerevisiae deletion strains, locus YGR078C, strain PAC10, stronger effect = lower value 1.03 | S. cerevisiae deletion strains, locus YHR030C, strain SLT2, stronger effect = lower value 1.06 | S. cerevisiae deletion strains, locus YHR087W, strain rtc3, stronger effect = lower value 1.01 | S. cerevisiae deletion strains, locus YJL187C, strain SWE1, stronger effect = lower value 1.02 | S. cerevisiae deletion strains, locus YJR043C, strain POL32, stronger effect = lower value 1.01 | S. cerevisiae deletion strains, locus YJR075W, strain HOC1, stronger effect = lower value 1.01 | S. cerevisiae deletion strains, locus YLR039C, strain RIC1, stronger effect = lower value 1.07 | S. cerevisiae deletion strains, locus YLR058C, strain SHM2 (second series), stronger effect = lower value 1.01 | S. cerevisiae deletion strains, locus YLR085C, strain ARP6, stronger effect = lower value 1.11 | S. cerevisiae deletion strains, locus YLR262C, strain YPT6, stronger effect = lower value 1.03 | S. cerevisiae deletion strains, locus YML094W, strain GIM5, stronger effect = lower value 1.02 | S. cerevisiae deletion strains, locus YMR219W, strain ESC1, stronger effect = lower value 1.01 | S. cerevisiae deletion strains, locus YMR263W, strain SAP30, stronger effect = lower value 1.03 | S. cerevisiae deletion strains, locus YMR307W, strain GAS1, stronger effect = lower value 1.12 | S. cerevisiae deletion strains, locus YNL153C, strain GIM3, stronger effect = lower value 1.01 | S. cerevisiae deletion strains, locus YNL298W, strain CLA4 (second series), stronger effect = lower value 1.08 | S. cerevisiae deletion strains, locus YNL322C, strain KRE1, stronger effect = lower value 1.01 | S. cerevisiae deletion strains, locus YNR030W, strain Alg12, stronger effect = lower value 1.02 | S. cerevisiae deletion strains, locus YPL055C, strain LGE1, stronger effect = lower value 0.935 | S. cerevisiae deletion strains, locus YPL241C, strain CIN2, stronger effect = lower value 0.913 | S. cerevisiae deletion strains, locus YPR135W, strain CTF4, stronger effect = lower value 1.03 | S. cerevisiae strains, strain wild type, stronger effect = lower value 1.01
